# Out of some 360,000 compounds screened, about 11,000 (3.1%) were called active. This is one part of a sample in which actives are shown more often than they occur. Rule as the data show it: active = activity change below about -30%; inactive = the rest.
# Biological target: D(1A) dopamine receptor (Homo sapiens) (UniProt P21728)
# Experiment: Antagonist of Human D 1 Dopamine Receptor: qHTS
# Settings: HEK293 TREx D1 cells, calcium flux, dopamine EC80; at 10 µM; stronger effect = lower value
# Summary of the method: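 Using tetracycline-induced force-coupled D1 Hek293 cells and a calcium dye, signals were followed for 180 s after compound, then for 180 s after EC80 dopamine, to detect inhibitors.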
# % is scaled to controls: 0 for no effect and ±100 for the full control effect.
# Sequence of D(1A) dopamine receptor (Homo sapiens) (P21728 whole entry, looked up): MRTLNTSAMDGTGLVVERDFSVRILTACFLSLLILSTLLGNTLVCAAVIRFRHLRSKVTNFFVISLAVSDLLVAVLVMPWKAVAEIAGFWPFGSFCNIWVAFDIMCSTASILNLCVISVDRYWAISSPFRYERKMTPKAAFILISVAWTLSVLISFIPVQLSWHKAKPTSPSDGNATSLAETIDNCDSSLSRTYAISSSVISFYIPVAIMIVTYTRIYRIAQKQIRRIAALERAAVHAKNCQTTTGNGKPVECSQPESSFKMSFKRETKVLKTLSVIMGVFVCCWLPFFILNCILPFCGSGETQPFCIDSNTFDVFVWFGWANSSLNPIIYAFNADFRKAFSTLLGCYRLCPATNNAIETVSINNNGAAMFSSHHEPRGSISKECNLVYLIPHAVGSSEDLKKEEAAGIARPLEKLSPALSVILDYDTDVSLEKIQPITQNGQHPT
row,SMILES,"activity change, negative = inhibition"
1,COc1cccc(C2/C(=C(/O)c3ccc(F)cc3)C(=O)C(=O)N2CCN(C)C)c1 (configuration not stated),-3.01% (inactive)
2,Cc1ccc2nc(COc3ccc(NC(=O)COc4ccccc4F)cc3)cc(=O)n2c1,0.203% (inactive)
3,COc1ccccc1-c1cc(C(F)(F)F)nc(S(=O)(=O)CCCC(=O)Nc2cc(C)ccc2O)n1,-0.269% (inactive)
4,Cc1cn(C)c(CC(=O)NCc2ccc(Cl)cc2)c1C(=O)O,-2.23% (inactive)
5,COc1ccc(OC)c(S(=O)(=O)Nc2c(C)nn(C)c2C)c1,2.31% (inactive)
6,CCn1c(=O)c(=O)n(CC)c2cc(N3CCCCC3)c(NC(=O)c3cccc(F)c3)cc21,4.44% (inactive)
7,CCNS(=O)(=O)c1ccc(NC(=O)CSc2nc(-c3ccco3)cc(C(F)(F)F)n2)cc1,7% (inactive)
8,CCc1ccc(CNCc2c(C(=O)O)n(Cc3ccc(F)cc3Cl)c3cc(OC)ccc23)cc1,6.05% (inactive)
9,COc1ccc(N=C2SC(C(=O)Nc3ccc(F)cc3)CC(=O)N2C)cc1 (configuration not stated),5.67% (inactive)
10,CCOC(=O)N1CCN(CC(=O)Nc2ccc(F)cc2)CC1,4.05% (inactive)
11,Cc1ccc(NC(=O)CSc2nc3ccccc3c3nc(CCn4cncc4C)nn23)cc1F,-2.83% (inactive)
12,CC(C)Cn1c(-c2ccc(S(=O)(=O)N3CCOCC3)cc2)csc1=Nc1cc(Cl)ccc1Cl,-0.499% (inactive)
13,CC(=O)c1ccc(NC(=O)c2nc3nc(C)cc(C(F)F)n3n2)cc1,6.33% (inactive)
14,CCCN(CCC)C(=O)Cn1c(=O)n(-c2ccc(Cl)cc2)c(=O)c2c3c(sc21)CCCCC3,10.1% (inactive)
15,CC1CCCN(CCOCCOc2ccccc2-c2ccccc2)C1 (configuration not stated),-48.5% (active)
16,COc1ccc(-c2nc(SCC(=O)N3CCCCC3C)n[nH]2)cc1 (configuration not stated),9.65% (inactive)
17,COc1cc2c(=O)c(S(=O)(=O)c3ccc(C(C)C)cc3)cn(Cc3ccccc3C)c2cc1OC,22.6% (inactive)
18,O=C(/C=C/c1ccccc1)Nc1cc(-c2nc3cc(Cl)ccc3o2)ccc1Cl,-9.92% (inactive)
19,COc1ccc(-n2ccnc(NCCc3ccc(Cl)cc3)c2=O)cc1OC,-3.67% (inactive)

row,SMILES,"activity change, negative = inhibition"
1,Cc1ccc(C)c(N2CCN(C(=O)CCc3c(C)nc4c(c3C)c(=O)n(C)c(=O)n4C)CC2)c1,7.99% (inactive)
2,Cc1cc(C(=O)NC2CCN(Cc3ccccc3)CC2)n[nH]1,-5.73% (inactive)
3,COc1ccc(S(=O)(=O)Nc2cccc3cccnc23)c(N)c1,8.2% (inactive)
4,O=C(Nc1cccc(Cl)c1)Nc1ccccc1NS(=O)(=O)c1cccs1,-42.1% (active)
5,COc1cccc(NC(=S)N(Cc2ccc(C)cc2)Cc2ccccn2)c1,-4.38% (inactive)
6,CC(C)c1ccc(C2C(C(=O)c3ccco3)=C(O)C(=O)N2CC2CCCO2)cc1 (configuration not stated),-6.37% (inactive)
7,COc1cc(NS(=O)(=O)c2ccc(NC(=O)c3ccc(S(=O)(=O)N4CCCCC4)cc3)cc2)ncn1,-62.1% (active)
8,COc1ccc(Cn2c(C(=O)O)c(CNCc3cccc(OC)c3)c3ccc(C)cc32)cc1,8.54% (inactive)
9,CCOc1ccc(C2C(=O)N(C3CCCCC3)CC(=O)N2CCC2=CCCCC2)cc1OC (configuration not stated),39.1% (inactive)
10,COc1ccccc1CN1CCC(CNC(=O)c2cnn(-c3cccc(Cl)c3)c2C2CCN(C(=O)OC(C)(C)C)CC2)CC1,3.93% (inactive)
11,CC(C)c1ccc(NS(=O)(=O)c2ccc3[nH]cc(C(=O)NC4CCCC4)c(=O)c3c2)cc1,19.6% (inactive)
12,CCc1cccc(NC(=O)CN(C)S(=O)(=O)c2ccc3[nH]c4c(c3c2)CCCC4)c1,-15.3% (inactive)
13,CN1C(=O)c2[nH]nc(-c3ccc(F)cc3)c2C1c1ccccn1 (configuration not stated),-12.2% (inactive)
14,Cc1cc(F)ccc1NC(=S)NCCc1ccccc1,-15.6% (inactive)
15,O=C(Nc1ccc2c(c1)OCCO2)C1CCCC1,-32.7% (active)
16,COc1ccc(/C(N)=N/OC(=O)Cc2ccccc2)cc1,3.45% (inactive)
17,CN(C)c1cc(-c2ccc(F)cc2)oc(=O)c1Cl,-37.9% (active)
18,Cc1cc2n(n1)C(c1cc(C(C)(C)C)c(O)cc1O)Nc1ccccc1-2 (configuration not stated),0.223% (inactive)
19,CCCCC(CCC(=O)Nc1ccc(C(=O)OCC)cc1)C(=O)O (configuration not stated),-5.38% (inactive)

row,SMILES,"activity change, negative = inhibition"
1,COc1ccccc1C(=O)Nc1c(C(=O)Nc2ccc(C)cc2)oc2ccccc12,2.57% (inactive)
2,CC1CCN(S(=O)(=O)c2ccc3c(c2)N(CC(=O)NCCc2ccccc2)C(=O)CO3)CC1,1.55% (inactive)
3,O=C(Nc1ccc(Cl)cc1)OCc1cc(-c2ccccc2)on1,-17% (inactive)
4,COc1cc(Cl)c(S(=O)(=O)N2CCN(Cc3ccc4c(c3)OCO4)CC2)cc1Cl,4.53% (inactive)
5,O=C(NC(=O)c1cc(OCC(F)(F)F)ccc1OCC(F)(F)F)Nc1ccccc1,-35% (active)
6,CC(=O)Nc1c2c(nn1-c1ccc(C)cc1C)CS(=O)C2 (configuration not stated),-34.5% (active)
7,CN(C)c1ccc(-n2cccc2/C=C2/SC(=Nc3ccc(F)cc3)NC2=O)cc1,-42.9% (active)
8,Cc1cccc(CS(=O)(=O)c2ncc(Cl)c(C(=O)Nc3ccc(F)cc3)n2)c1,-44.7% (active)
9,Cc1ccc(C(=O)CSc2nc(-c3ccccc3)nc3c2CCCC3)c(C)c1,17.2% (inactive)
10,Cn1nc(-c2ccccc2)c(CO)c1Sc1ccccc1,-64.5% (active)
11,CC(=O)c1ccc(NC(=O)C2CCN(S(=O)(=O)c3c(C)noc3/C=C/c3ccc(C)cc3)CC2)cc1,0.387% (inactive)
12,Cc1ccc(CNS(=O)(=O)c2ccc(-c3cc(C(F)(F)F)on3)s2)cc1,0.708% (inactive)
13,Cn1c(=O)c(=O)n(C)c2cc(S(=O)(=O)NCCc3ccccc3)ccc21,-4.68% (inactive)
14,CCOC(=O)C1=C(CSc2nccn2C)NC(=O)NC1c1ccc(OC)cc1 (configuration not stated),-35% (active)
15,CSc1ncc(C(=O)NCc2ccccc2Cl)c(C(F)(F)F)n1,2.06% (inactive)
16,Cc1ccc(C(=O)CS(C)(=O)=O)cc1,-33.3% (active)
17,O=C(Nc1cc(-c2nc3ccccc3o2)ccc1Cl)c1cc([N+](=O)[O-])ccc1N1CCOCC1,-2.21% (inactive)
18,CCC1(C)CC(=O)c2c(ccc3oc(C(=O)Nc4ccc(C(C)=O)cc4)c(C)c23)O1 (configuration not stated),-2.38% (inactive)
19,Cc1ccc(CNS(=O)(=O)c2ccc(C(=O)N(C)C)s2)cc1,5.34% (inactive)

# Reference: PubChem BioAssay AID504652 (National Center for Advancing Translational Sciences (NCATS), 2011)
